# Literature values in PubChem BioAssay AID977610.
# Hit rate of the full screen: of about 3,600 compounds, about 3,600 (100%) were called active. The limit is not given here; nearly all actives have Ki up to about 18000 µM. The set was probably picked from earlier hits. The list shows a part of the results.
# Assay: PubChem AID 977610
# Conditions: PDB protein-ligand complexes, literature Ki
compound,measurement,setting,value
ON1CC=CCC1=S,Ki,"protein: Carbonic anhydrase 2 (H94D mutation), PDB entry 4jss",500 µM (active)
CC(C)(C)n1nc(-c2cccc3ccccc23)c2c(N)ncnc21,Ki,"protein: Aminoglycoside 3'-phosphotransferase AphA1-IAB, PDB entry 4gkh",21.5 µM (active)
CC(=O)N[C@@H](CC(=O)O)C(=O)N[C@@H](Cc1ccccc1)[P+](O)(O)C[C@@H](C)C(=O)N[C@@H](C)C(N)=O,Ki,"protein: Angiotensin Converting Enzyme N domain glycsoylation mutant (Ndom389), PDB entry 3nxq",0.007 µM (active)
C[C@H](C[P+](O)(O)[C@H](Cc1ccccc1)NC(=O)[C@H](N)Cc1nn[nH]n1)C(=O)N[C@@H](C)C(N)=O,Ki,"protein: ANGIOTENSIN-CONVERTING ENZYME, PDB entry 4bxk",0.0112 µM (active)
CC(=O)N[C@@H](CC(C)C)C(=O)N[C@H](C(=O)N[C@@H](Cc1ccccc1)C(=O)N[C@]1(C)CCCCCC/C=C/CCC[C@@](C)(C(=O)N[C@@H](CO)C(=O)N[C@@H](C)C(=O)N[C@@H](C)C(=O)O)NC(=O)[C@H](CC2CCC2)NC(=O)[C@H](CCC(N)=O)NC(=O)[C@H](C)NC(=O)[C@H](Cc2c[nH]c3ccccc23)NC(=O)[C@H](Cc2ccc(O)cc2)NC(=O)[C@H](CCC(=O)O)NC1=O)[C@@H](C)O,Ki,"protein: Protein Mdm4, PDB entry 4n5t",0.007 µM (active)
CS[C@@H](CCCC1C(=O)NC(N)NC1N)c1ccc(C(=O)N[C@@H](CCC(=O)O)C(=O)O)cc1 (stereo partly drawn),Ki,"protein: Trifunctional purine biosynthetic protein adenosine-3, PDB entry 4ew2",0.21 µM (active)
CS[C@H](CCCC1C(=O)NC(N)NC1N)c1ccc(C(=O)N[C@@H](CCC(=O)O)C(=O)O)cc1 (stereo partly drawn),Ki,"protein: Trifunctional purine biosynthetic protein adenosine-3, PDB entry 4ew3",0.18 µM (active)
NC(=O)[C@H]1CCCc2c1[nH]c1ccc(Cl)cc21,Ki,"protein: NAD-DEPENDENT PROTEIN DEACETYLASE SIRTUIN-3, MITOCHONDRIAL, PDB entry 4bvb",33.4 µM (active)
CC(C)N(C[C@H]1O[C@@H](n2cnc3c(N)ncnc32)[C@H](O)[C@@H]1O)C1CC(CCc2nc3ccc(C(C)(C)C)cc3[nH]2)C1 (stereo partly drawn),Ki,"protein: Histone-lysine N-methyltransferase, H3 lysine-79 specific, PDB entry 4hra",8e-05 µM (active)
OC[C@H]1OCC[C@@H](O)[C@H]1O,Ki,"protein: GALACTOCEREBROSIDASE, PDB entry 4ccd",32 µM (active)
O=C(O)CCC(=O)O,Ki,"protein: Delta-1-pyrroline-5-carboxylate dehydrogenase, mitochondrial, PDB entry 4lh2",58000 µM (active)
N[C@@H](CCCNC(=O)C[P+](O)(O)O)C(=O)O,Ki,"protein: human ornithine transcarbamylase, PDB entry 1oth",0.1 µM (active)
OC[C@@H]1[C@@H](O)[C@H](O)[C@@H](O)[C@@H]1NCc1ccc(Br)cc1,Ki,"protein: strictosidine glucosidase, PDB entry 3zj8",127 µM (active)
NC(N)Nc1ccc([C@H](N)[P+](O)(O)O)cc1,Ki,"protein: M1 family aminopeptidase, PDB entry 4k5n",127 µM (active)
NC(N)c1ccc([C@H](N)[P+](O)(O)O)cc1,Ki,"protein: M1 family aminopeptidase, PDB entry 4k5p",345 µM (active)
N[C@@H](c1ccc(-n2cccn2)cc1)[P+](O)(O)O,Ki,"protein: M1 family aminopeptidase, PDB entry 4k5o",104 µM (active)
same,Ki,"protein: M17 leucyl aminopeptidase, PDB entry 4k3n",0.011 µM (active)
NC(N)Nc1ccc(C=O)cc1,Ki,"protein: Bovine beta trypsin, PDB entry 1gbt",10000 µM (active)
C=CCNC(=O)[C@@H](NC(=O)[C@@](O)(CCCN(Cc1ccc(-c2cccnc2)cc1)NC(=O)[C@@H](NC(=O)OC)C(C)(C)C)Cc1ccc(CC=C)cc1)C(C)C,Ki,"protein: HIV-1 protease, PDB entry 4cpq",0.018 µM (active)
C=CCNC(=O)[C@@H](NC(=O)[C@@](O)(CCCN(Cc1ccc(Br)cc1)NC(=O)[C@@H](NC(=O)OC)C(C)(C)C)Cc1ccccc1)C(C)(C)C,Ki,"protein: PROTEASE, PDB entry 3zps",0.005 µM (active)
C=CCNC(=O)[C@@H](NC(=O)[C@@](O)(CCCN(Cc1ccc(-c2cccs2)cc1)NC(=O)[C@@H](NC(=O)OC)C(C)(C)C)Cc1ccc(CC=C)cc1)C(C)C,Ki,"protein: HIV-1 protease, PDB entry 4cpr",0.035 µM (active)
CCCNC(=O)[C@@H](NC(=O)[C@@](O)(CCCN(Cc1ccc(-c2ccncc2)cc1)NC(=O)[C@@H](NC(=O)OC)C(C)(C)C)Cc1ccc(CCC)cc1)C(C)C,Ki,"protein: HIV-1 protease, PDB entry 4cp7",0.0078 µM (active)
CC1=C(C(=O)O)N[C@@H]([C@@H](C=O)NC(=O)Cc2cccs2)SC1,Ki,"protein: Carboxylesterases, PDB entry 4ivk",140 µM (active)
Cc1cc(C)nc(N)n1,Ki,"protein: PDE10A2, PDB entry 4llx",1300 µM (active)
CNc1nc2cc3nc[nH]c(=O)c3cc2[nH]1,Ki,"protein: Queuine tRNA-ribosyltransferase, PDB entry 3GEV",2.9 µM (active)
same,Ki,"protein: Queuine tRNA-ribosyltransferase, PDB entry 3V0Y",4.1 µM (active)
CC[C@H]1NC(=O)[C@H](CCCNC(N)N)NC(=O)CNC(=O)[C@H](CCCNC(N)N)NC(=O)[C@@H]2CSCc3cc(cc(c3)CSC[C@@H](C(=O)NCC(N)=O)NC(=O)[C@H](C)NC(=O)[C@H](CO)NC1=O)CSC[C@H](NC(=O)[C@H](C)N)C(=O)N[C@@H](CO)C(=O)N[C@@H](CCCNC(N)N)C(=O)N[C@@H](Cc1ccc(O)cc1)C(=O)N[C@@H](CCC(=O)O)C(=O)N[C@@H](C(C)C)C(=O)N[C@@H](CC(=O)O)C(=O)N2,Ki,"protein: Urokinase-type plasminogen activator (C299A, N322Q mutation), PDB entry 4jk6",0.064 µM (active)
CC(C)[C@@H]1NC(=O)[C@H](CCC(=O)O)NC(=O)[C@H](Cc2ccc(O)cc2)NC(=O)[C@H](CCCNC(N)N)NC(=O)[C@H](CO)NC(=O)[C@@H](NC(=O)[C@H](C)N)CSCc2cc3cc(c2)CSC[C@H](NC(=O)[C@H](CC(=O)O)NC1=O)C(=O)N[C@@H](CCCNC(N)N)C(=O)NCC(=O)N[C@@H](CCCNC(N)N)C(=O)N[C@H](CO)C(=O)N[C@@H](CO)C(=O)N[C@@H](C)C(=O)N[C@H](C(=O)NCC(N)=O)CSC3,Ki,"protein: Urokinase-type plasminogen activator (C122A, N145Q mutation), PDB entry 4jk5",0.028 µM (active)
